# The supplement of paper PMC4466140
# Key:
# Test in all cases: SPOT peptide array binding signal intensity (averaged, normalized) (arbitrary units (background-subtracted, floor 0; scale differs between SH3 domains)); higher = stronger binding of the SH3 domain to the peptide
# CaNbp2 = biological target: CaNbp2
# Procedure, shortened: (§1)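 Spot intensities were captured after detection with anti-GST antibody, an HRP-linked anti-mouse secondary and luminol, and quantified with Genespotter. The probes were GST-fused SH3 domains from four yeast species, produced in E. coli BL21(DE3), purified on glutathione Sepharose and incubated at 10 μg/ml overnight at 4°C on cellulose-bound synthetic 15-mer peptides with cysteines replaced by serines. Binding signal is the normalized, background-subtracted spot intensity averaged over replicates, and its arbitrary units differ between domains.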
# CaRvs167 = biological target: CaRvs167
# Procedure, shortened: as §1
# CaRvs167-3 = biological target: CaRvs167-3
# Procedure, shortened: as §1
# CaSho1 = biological target: CaSho1
# Procedure, shortened: as §1
# CaSla1-D1-D2 = biological target: CaSla1-D1-D2
# Procedure, shortened: as §1
# CaSla1-D3 = biological target: CaSla1-D3
# Procedure, shortened: as §1
# ScAbp1 = biological target: ScAbp1
# Procedure, shortened: as §1
# ScBbc1 = biological target: ScBbc1
# Procedure, shortened: as §1
# ScBem1-D1 = biological target: ScBem1-D1
# Procedure, shortened: as §1
# ScBzz1-D1 = biological target: ScBzz1-D1
# Procedure, shortened: as §1
# ScBzz1-D2 = biological target: ScBzz1-D2
# Procedure, shortened: as §1
# ScCyk3 = biological target: ScCyk3
# Procedure, shortened: as §1
# ScFus1 = biological target: ScFus1
# Procedure, shortened: as §1
# ScHof1 = biological target: ScHof1
# Procedure, shortened: as §1
# ScHse1 = biological target: ScHse1
# Procedure, shortened: as §1
# ScLsb1 = biological target: ScLsb1
# Procedure, shortened: as §1
# ScLsb2 = biological target: ScLsb2
# Procedure, shortened: as §1
# ScLsb3 = biological target: ScLsb3
# Procedure, shortened: as §1
# ScLsb4 = biological target: ScLsb4
# Procedure, shortened: as §1
# ScMyo3 = biological target: ScMyo3
# Procedure, shortened: as §1
# ScMyo5 = biological target: ScMyo5
# Procedure, shortened: as §1
# ScNbp2 = biological target: ScNbp2
# Procedure, shortened: as §1
# ScPex13 = biological target: ScPex13
# Procedure, shortened: as §1
# ScRvs167 = biological target: ScRvs167
# Procedure, shortened: as §1
# ScSho1 = biological target: ScSho1
# Procedure, shortened: as §1
# ScSla1-D1-D2 = biological target: ScSla1-D1-D2
# Procedure, shortened: as §1
# ScSla1-D3 = biological target: ScSla1-D3
# Procedure, shortened: as §1
# SpAbp1-D1 = biological target: SpAbp1-D1
# Procedure, shortened: as §1
# SpBbc1 = biological target: SpBbc1
# Procedure, shortened: as §1
# SpBzz1-D1 = biological target: SpBzz1-D1
# Procedure, shortened: as §1
# SpBzz1-D2 = biological target: SpBzz1-D2
# Procedure, shortened: as §1
# SpCyk3 = biological target: SpCyk3
# Procedure, shortened: as §1
# SpHof1 = biological target: SpHof1
# Procedure, shortened: as §1
# SpHof1-2 = biological target: SpHof1-2
# Procedure, shortened: as §1
# SpHof1-3 = biological target: SpHof1-3
# Procedure, shortened: as §1
# SpHse1 = biological target: SpHse1
# Procedure, shortened: as §1
# SpLsb1 = biological target: SpLsb1
# Procedure, shortened: as §1
# SpLsb4 = biological target: SpLsb4
# Procedure, shortened: as §1
# SpMyo1 = biological target: SpMyo1
# Procedure, shortened: as §1
# SpNbp2 = biological target: SpNbp2
# Procedure, shortened: as §1
# SpPex13 = biological target: SpPex13
# Procedure, shortened: as §1
# SpRvs167 = biological target: SpRvs167
# Procedure, shortened: as §1
# SpSla1-D1-D2 = biological target: SpSla1-D1-D2
# Procedure, shortened: as §1
# SpSla1-D3 = biological target: SpSla1-D3
# Procedure, shortened: as §1
# AgAbp1 = biological target: AgAbp1
# Procedure, shortened: as §1
# AgBbc1 = biological target: AgBbc1
# Procedure, shortened: as §1
# AgBem1-D1 = biological target: AgBem1-D1
# Procedure, shortened: as §1
# AgBzz1-D1 = biological target: AgBzz1-D1
# Procedure, shortened: as §1
# AgBzz1-D2 = biological target: AgBzz1-D2
# Procedure, shortened: as §1
# AgCyk3 = biological target: AgCyk3
# Procedure, shortened: as §1
# AgFus1 = biological target: AgFus1
# Procedure, shortened: as §1
# AgHof1 = biological target: AgHof1
# Procedure, shortened: as §1
# AgHse1 = biological target: AgHse1
# Procedure, shortened: as §1
# AgLsb1 = biological target: AgLsb1
# Procedure, shortened: as §1
# AgLsb4 = biological target: AgLsb4
# Procedure, shortened: as §1
# AgMyo5 = biological target: AgMyo5
# Procedure, shortened: as §1
# AgNbp2 = biological target: AgNbp2
# Procedure, shortened: as §1
# AgRvs167 = biological target: AgRvs167
# Procedure, shortened: as §1
# AgSho1 = biological target: AgSho1
# Procedure, shortened: as §1
# AgSla1-D1-D2 = biological target: AgSla1-D1-D2
# Procedure, shortened: as §1
# AgSla1-D3 = biological target: AgSla1-D3
# Procedure, shortened: as §1
# CaAbp1-D1 = biological target: CaAbp1-D1
# Procedure, shortened: as §1
# CaAbp1-D2 = biological target: CaAbp1-D2
# Procedure, shortened: as §1
# CaBbc1 = biological target: CaBbc1
# Procedure, shortened: as §1
# CaBem1-D1 = biological target: CaBem1-D1
# Procedure, shortened: as §1
# CaBzz1-D1 = biological target: CaBzz1-D1
# Procedure, shortened: as §1
# CaBzz1-D2 = biological target: CaBzz1-D2
# Procedure, shortened: as §1
# CaCyk3 = biological target: CaCyk3
# Procedure, shortened: as §1
# CaFus1 = biological target: CaFus1
# Procedure, shortened: as §1
# CaHof1 = biological target: CaHof1
# Procedure, shortened: as §1
# CaHse1 = biological target: CaHse1
# Procedure, shortened: as §1
# CaLsb1 = biological target: CaLsb1
# Procedure, shortened: as §1
# CaLsb4 = biological target: CaLsb4
# Procedure, shortened: as §1
# CaMyo5 = biological target: CaMyo5
# Procedure, shortened: as §1
binder,measurement,setting,value
VRVKKRPLIRPLNSS,SPOT peptide array binding signal intensity,CaNbp2,311
same,SPOT peptide array binding signal intensity,CaRvs167,8.5
same,SPOT peptide array binding signal intensity,CaRvs167-3,183
same,SPOT peptide array binding signal intensity,CaSho1,370
same,SPOT peptide array binding signal intensity,CaSla1-D1-D2,534
same,SPOT peptide array binding signal intensity,CaSla1-D3,0.25
same,SPOT peptide array binding signal intensity,ScAbp1,138
same,SPOT peptide array binding signal intensity,ScBbc1,82
same,SPOT peptide array binding signal intensity,ScBem1-D1,70
same,SPOT peptide array binding signal intensity,ScBzz1-D1,11.5
same,SPOT peptide array binding signal intensity,ScBzz1-D2,11
same,SPOT peptide array binding signal intensity,ScCyk3,91.5
same,SPOT peptide array binding signal intensity,ScFus1,156
same,SPOT peptide array binding signal intensity,ScHof1,0.75
same,SPOT peptide array binding signal intensity,ScHse1,1480
same,SPOT peptide array binding signal intensity,ScLsb1,57.8
same,SPOT peptide array binding signal intensity,ScLsb2,5.5
same,SPOT peptide array binding signal intensity,ScLsb3,312
same,SPOT peptide array binding signal intensity,ScLsb4,19
same,SPOT peptide array binding signal intensity,ScMyo3,3
same,SPOT peptide array binding signal intensity,ScMyo5,1.5
same,SPOT peptide array binding signal intensity,ScNbp2,312
same,SPOT peptide array binding signal intensity,ScPex13,0.25
same,SPOT peptide array binding signal intensity,ScRvs167,15.5
same,SPOT peptide array binding signal intensity,ScSho1,386
same,SPOT peptide array binding signal intensity,ScSla1-D1-D2,330
same,SPOT peptide array binding signal intensity,ScSla1-D3,16
same,SPOT peptide array binding signal intensity,SpAbp1-D1,388
same,SPOT peptide array binding signal intensity,SpBbc1,9.75
same,SPOT peptide array binding signal intensity,SpBzz1-D1,150
same,SPOT peptide array binding signal intensity,SpBzz1-D2,≤ 0
same,SPOT peptide array binding signal intensity,SpCyk3,≤ 0
same,SPOT peptide array binding signal intensity,SpHof1,188
same,SPOT peptide array binding signal intensity,SpHof1-2,12.5
same,SPOT peptide array binding signal intensity,SpHof1-3,373
same,SPOT peptide array binding signal intensity,SpHse1,279
same,SPOT peptide array binding signal intensity,SpLsb1,14.5
same,SPOT peptide array binding signal intensity,SpLsb4,135
same,SPOT peptide array binding signal intensity,SpMyo1,5.5
same,SPOT peptide array binding signal intensity,SpNbp2,773
same,SPOT peptide array binding signal intensity,SpPex13,17
same,SPOT peptide array binding signal intensity,SpRvs167,3.67
same,SPOT peptide array binding signal intensity,SpSla1-D1-D2,≤ 0
same,SPOT peptide array binding signal intensity,SpSla1-D3,2
EVTPKVPERPSRRKT,SPOT peptide array binding signal intensity,AgAbp1,377
same,SPOT peptide array binding signal intensity,AgBbc1,2180
same,SPOT peptide array binding signal intensity,AgBem1-D1,13
same,SPOT peptide array binding signal intensity,AgBzz1-D1,819
same,SPOT peptide array binding signal intensity,AgBzz1-D2,136
same,SPOT peptide array binding signal intensity,AgCyk3,1
same,SPOT peptide array binding signal intensity,AgFus1,4.5
same,SPOT peptide array binding signal intensity,AgHof1,21.8
same,SPOT peptide array binding signal intensity,AgHse1,47
same,SPOT peptide array binding signal intensity,AgLsb1,39.9
same,SPOT peptide array binding signal intensity,AgLsb4,2480
same,SPOT peptide array binding signal intensity,AgMyo5,1.25
same,SPOT peptide array binding signal intensity,AgNbp2,44.5
same,SPOT peptide array binding signal intensity,AgRvs167,11.3
same,SPOT peptide array binding signal intensity,AgSho1,8.25
same,SPOT peptide array binding signal intensity,AgSla1-D1-D2,≤ 0
same,SPOT peptide array binding signal intensity,AgSla1-D3,7.75
same,SPOT peptide array binding signal intensity,CaAbp1-D1,324
same,SPOT peptide array binding signal intensity,CaAbp1-D2,620
same,SPOT peptide array binding signal intensity,CaBbc1,2760
same,SPOT peptide array binding signal intensity,CaBem1-D1,24
same,SPOT peptide array binding signal intensity,CaBzz1-D1,1370
same,SPOT peptide array binding signal intensity,CaBzz1-D2,406
same,SPOT peptide array binding signal intensity,CaCyk3,420
same,SPOT peptide array binding signal intensity,CaFus1,≤ 0
same,SPOT peptide array binding signal intensity,CaHof1,4.88
same,SPOT peptide array binding signal intensity,CaHse1,316
same,SPOT peptide array binding signal intensity,CaLsb1,≤ 0
same,SPOT peptide array binding signal intensity,CaLsb4,6660
same,SPOT peptide array binding signal intensity,CaMyo5,≤ 0
same,SPOT peptide array binding signal intensity,CaNbp2,80.8
same,SPOT peptide array binding signal intensity,CaRvs167,177
same,SPOT peptide array binding signal intensity,CaRvs167-3,2
same,SPOT peptide array binding signal intensity,CaSho1,≤ 0
same,SPOT peptide array binding signal intensity,CaSla1-D1-D2,786
same,SPOT peptide array binding signal intensity,CaSla1-D3,0.5
same,SPOT peptide array binding signal intensity,ScAbp1,141
same,SPOT peptide array binding signal intensity,ScBbc1,2080
same,SPOT peptide array binding signal intensity,ScBem1-D1,10
same,SPOT peptide array binding signal intensity,ScBzz1-D1,57.5
same,SPOT peptide array binding signal intensity,ScBzz1-D2,11.8
same,SPOT peptide array binding signal intensity,ScCyk3,1.53e-05
same,SPOT peptide array binding signal intensity,ScFus1,5
same,SPOT peptide array binding signal intensity,ScHof1,11.5
same,SPOT peptide array binding signal intensity,ScHse1,≤ 0
same,SPOT peptide array binding signal intensity,ScLsb1,842
same,SPOT peptide array binding signal intensity,ScLsb2,508
same,SPOT peptide array binding signal intensity,ScLsb3,6280
same,SPOT peptide array binding signal intensity,ScLsb4,5280
same,SPOT peptide array binding signal intensity,ScMyo3,1.5
same,SPOT peptide array binding signal intensity,ScMyo5,≤ 0
same,SPOT peptide array binding signal intensity,ScNbp2,270
same,SPOT peptide array binding signal intensity,ScPex13,1490
same,SPOT peptide array binding signal intensity,ScRvs167,924
same,SPOT peptide array binding signal intensity,ScSho1,28.5
same,SPOT peptide array binding signal intensity,ScSla1-D1-D2,2340
same,SPOT peptide array binding signal intensity,ScSla1-D3,69.4
same,SPOT peptide array binding signal intensity,SpAbp1-D1,130
same,SPOT peptide array binding signal intensity,SpBbc1,1260
same,SPOT peptide array binding signal intensity,SpBzz1-D1,514
